DAX1 inh-1 – DAX1 (NR0B1) inhibition, primary screen; HEK293T StAR-luciferase reporter, SF-1/DAX-1 repression relief; inhibition, % at 6.8 µM; 1.1% of 370,000 active;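 active = inhibition above the mean over all tested compounds plus 3 SD, cut at about 3.6% in these data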;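 also: higher inhibition means more luminescence from relief of DAX-1 repression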
hgDAF12 agonist – agonists of H. glycines DAF-12 nuclear receptor; activation, % at 6.8 µM; AID 687014; HEK293 GAL4-hgDAF12 UAS-luciferase reporter, agonist luminescence; normalized to butyrate control; 1.8% of 370,000 active;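 active = activation above a cutoff set at the mean of all screened compounds plus 3 SD, cut at about 10% in these data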
ssDAF12 agonist – activates DAF-12 receptor from parasite S. stercoralis. HEK293 ssDAF-12/GRIP1 lit1-tk-luc reporter, luminescence; % of 3 µM dafachronic acid response. activation, % at 6.8 µM. 1% of 370,000 active. AID 652126;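 active = activation above the mean over all tested compounds plus 3 SD, cut at about 0.9% in these data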
hcDAF12 agonist – activators of H. contortus DAF-12 nuclear receptor | HEK293 hcDAF-12 lit1-tk-luc reporter, luminescence; 0% DMSO, 100% Δ7-dafachronic acid | activation, % at 6.8 µM | 1.4% of 370,000 active;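 active = activation above the mean of all tested compounds plus 3 SD, cut at about 5.5% in these data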
DAX1 inh-2 – NR0B1 (DAX1) inhibition; P51843; HEK293 Gal4-DAX1 luciferase reporter, luminescence; inhibition, % at 6.75 µM; 0.99% of 340,000 active;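 active = inhibition above the mean over all tested compounds plus 3 SD, cut at about 4.2% in these data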;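 also: inhibition shows as a rise in luminescence from relieved DAX1 repression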
Target sequence (P51843 207-470 limits assumed): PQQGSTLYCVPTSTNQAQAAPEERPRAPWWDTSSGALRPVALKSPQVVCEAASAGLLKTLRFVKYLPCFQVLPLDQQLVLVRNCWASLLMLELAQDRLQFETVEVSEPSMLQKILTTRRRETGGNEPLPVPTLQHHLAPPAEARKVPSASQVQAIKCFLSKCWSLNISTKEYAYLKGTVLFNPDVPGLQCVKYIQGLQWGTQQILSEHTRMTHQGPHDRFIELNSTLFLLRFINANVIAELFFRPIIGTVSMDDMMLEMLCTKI
LXR ag – LXR-beta agonism as hcDAF-12 counter-screen. shares compounds with hcDAF12 agonist. HEK293 Gal4-LXR tk-luc reporter, luminescence, 24 h; normalized: DMSO 0%, positive control 100%. activation, % at 6.8 µM. 3,400 tested, under 10 active;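 active = mean percent activation of the reporter above a cutoff set as the average over tested compounds plus their standard deviation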
hcDAF12 conf – hcDAF-12 agonism, confirmation assay. shares compounds with hcDAF12 agonist. HEK293 hcDAF-12 lit1-tk-luc reporter, luminescence; % of Δ7-dafachronic acid response. activation, % at 6.8 µM. 61% of 3,400 active. AID 743032;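 active = mean activation across triplicate tests above the threshold derived from the earlier primary screen, cut at about 5.5% in these data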
hgDAF12 ag – confirmation of H. glycines DAF-12 agonists; shares compounds with hgDAF12 agonist; 80% of 3,300 active; HEK293 GAL4-hgDAF12 luciferase reporter, agonist mode; percent of butyrate response; activation, % at 6.8 µM;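 active = mean activation over triplicate wells above the hit cutoff derived from the earlier primary screen, cut at about 11% in these data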
LXRb DAF12 ctr – activates human LXR-beta, counter-screen for DAF-12 agonists. shares compounds with hgDAF12 agonist. HEK293 Gal4-LXR luciferase reporter, 24 h. activation, % at 6.8 µM. 3,300 tested, under 10 active. AID 743051;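 active = mean activation of the triplicate above a set limit carried over from the primary screen, none filed active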
A number is an active result; – = inactive; · = not tested or not shown; ! = not confirmed by another sample. Sampled rows, rich in hits. Any-hit rate of the full collection: about 4.1%.

SMILES	DAX1 inh-1	hgDAF12 agonist	ssDAF12 agonist	hcDAF12 agonist	DAX1 inh-2	LXR ag	hcDAF12 conf	hgDAF12 ag	LXRb DAF12 ctr
Clc1cccc(-c2nnc(-c3ccccc3)o2)c1	–	16	1.9	14	–	–	11	23	–
Cc1ccc(C2=NN(S(C)(=O)=O)C(c3cccs3)C2)cc1 (configuration not stated)	–	14	–	7.6	–	–	–	14	–
CC(C)Cc1cc(C(=O)Nc2ccc(Br)cc2)no1	–	–	–	–	–	·	·	·	·
CCOc1[nH]n(-c2ccccc2)c(=O)c1C=Nc1ccccc1	–	–	–	–	–	·	·	·	·
Cc1cc(/C(N)=N/OC(=O)c2ccccc2Cl)no1	–	14	1.2	13	·	–	9.6	17	–
CCN(CCn1cccn1)C(=O)c1cc(COc2cc(C)ccc2C)on1	–	14	1.7	7.5	–	–	–	12	–
O=C(Nc1ccccc1)Nc1nccs1	–	–	–	–	–	·	·	·	·
COC(=O)C[C@@H]1CC[C@H]2[C@H](COc3ccc(NC(=O)C4CCC4)cc3C(=O)N2C)O1	–	–	–	–	·	·	·	·	·
COc1cc(-c2nc3ccccc3s2)ccc1O	–	14	–	8.6	–	–	7.3	14	–
CSc1ccccc1OCc1cc(C(=O)N2CCN(c3ccccc3)CC2C)no1 (configuration not stated)	–	–	–	–	–	·	·	·	·
CCn1c(/C=C/c2ccccc2)nc2ccccc21	3.9	15	1.4	11	–	–	12	17	–
Fc1ccccc1Nc1nc2ccccc2o1	–	16	–	8.2	–	–	9.0	19	–
COc1ccc(Cl)cc1NC(=O)c1[nH]c(C)c(C(C)=O)c1C	–	–	–	–	–	·	·	·	·
CCN(CC)S(=O)(=O)c1ccc(C(=O)OCC(=O)Nc2ccc(-c3nc4ccc(C)cc4s3)cc2)cc1	4.0	14	–	7.6	–	–	8.9	23	–
Cc1scc(C(=O)N/N=C/c2ccc(OC(C)C)cc2)c1C	–	–	–	–	–	·	·	·	·
Cc1ccc2nc(NC(=O)c3ccccc3F)sc2c1	–	19	1.6	13	–	–	15	20	–
C#CCNC(=O)C[C@H]1C[C@@]2(C(=O)OC)C(=C[C@H](C3CCCC3)O[C@@H]2C)N(Cc2ccco2)C1=O	–	–	–	–	·	·	·	·	·
Cc1cc(C)nc(Nc2nc3ccccc3s2)n1	4.5	17	–	14	–	–	15	19	–
O=C(O)c1cc(N/N=C/c2ccc(-c3ccccc3)cc2)ccc1Cl	–	24	1.3	11	–	–	12	25	–
CNC(=O)c1ccsc1NC(=O)c1ccc2c(c1)CCCC2	–	17	–	6.9	–	–	7.0	–	–
Cc1ccc(Nc2ncccc2C(=O)O)cc1C	–	–	–	–	–	·	·	·	·
Cn1c(=O)c(C(=O)Nc2ccccn2)c(O)c2ccccc21	3.9	17	3.0	14	–	–	18	24	–
c1ccc(CSCc2ccccc2)cc1	–	–	–	–	–	·	·	·	·
COc1ccc(NC(=O)c2cc3ccccc3cc2OC)cc1	–	15	3.2	12	–	–	12	17	–
O=C(CN1C(=O)CCC1=O)Nc1nc(-c2ccccn2)cs1	–	–	–	–	–	·	·	·	·
SMILES	DAX1 inh-1	hgDAF12 agonist	ssDAF12 agonist	hcDAF12 agonist	DAX1 inh-2	LXR ag	hcDAF12 conf	hgDAF12 ag	LXRb DAF12 ctr
CCc1ccc(NC(=O)c2cc(-c3cccs3)on2)cc1	–	–	–	–	–	·	·	·	·
CC(=O)Nc1cccc2c1Cc1ccccc1-2	·	·	·	·	–	·	·	·	·
COc1ccc2nc(NC(=O)c3ccccc3F)sc2c1	–	16	–	6.9	–	–	6.2	21	–
CC(C)OC(=O)c1ccc2nc3ccccc3nc2c1	–	17	1.2	7.8	–	–	8.1	17	–
CC(=O)Nc1ccc(NC(=O)CSc2nnc(NC(=O)c3ccccc3F)s2)cc1	–	17	–	7.1	–	–	7.2	13	–
Cc1ccc(NC(=O)c2onc(C)c2Cl)cc1	–	18	–	9.1	–	–	12	16	–
Cc1cc(OC(=O)c2c(F)cc(F)cc2F)nc(C)n1	–	–	–	–	–	·	·	·	·
COC(=O)C(C(=O)OC)C1OC23CN(S(=O)(=O)c4ccc(C)cc4)C=CC2(C)C3c2ccccc21 (configuration not stated)	–	–	–	–	·	·	·	·	·
Cc1ccc2nc(-c3ccc(NC(=O)CCS(=O)(=O)c4ccccc4)cc3)sc2c1	–	18	1.5	8.9	–	–	7.6	13	–
O=C(Oc1ccccc1)c1ccccc1	–	–	–	–	–	·	·	·	·
C#CCCC(=O)Nc1sc2c(c1-c1nc3ccccc3s1)CCN(C(C)C)C2	·	–	–	9.7	·	–	–	·	·
Brc1ccc(-c2noc(-c3ccccn3)n2)o1	–	20	1.4	10	–	–	7.8	21	–
c1ccc(Nc2nc3ccccc3o2)cc1	–	14	0.9	8.1	–	–	8.3	21	–
O=[N+]([O-])c1ccccc1-c1nc(-c2ccc(Br)o2)no1	4.5	21	2.8	15	–	–	8.6	18	–
Cc1cc(C)c2c(N)c(C(=O)Nc3ccc(F)cc3)sc2n1	–	14	–	8.8	–	–	16	24	–
Clc1nc2ccccc2cc1-c1nnn(-c2ccccc2Br)n1	–	–	–	–	–	·	·	·	·
CC(NCc1ccco1)C(=O)N1CCOCC1 (configuration not stated)	–	–	–	–	·	·	·	·	·
NC(=O)C1CCN(C(=O)CCc2nc3ccccc3c(=O)[nH]2)CC1	–	–	–	–	–	·	·	·	·
CCc1cc2c(SCC(=O)NC3CC3)ncnc2s1	–	–	–	–	–	·	·	·	·
Cc1ccc(-c2nc3ccc(C(=O)O)cc3nc2-c2ccc(C)cc2)cc1	–	–	–	–	–	·	·	·	·
Cn1c(=O)c(=O)n(C)c2cc(S(=O)(=O)N3CCN(Cc4ccc5c(c4)OCO5)CC3)ccc21	–	–	–	–	·	·	·	·	·
O=C1C(=Cc2cccc(Cl)c2)CCc2ccccc21	–	–	–	–	·	·	·	·	·
C/C(=N\NC(=O)c1nn(C)c(C)c1Br)c1ccc(NC(=O)c2ccccc2F)cc1	4.2	14	–	7.2	4.4	–	–	–	–
OC(c1ccc(F)cc1)c1nc(-c2cc3ccccc3o2)cs1 (configuration not stated)	3.9	15	1.2	6.6	·	–	–	14	–
Cc1c(-c2nc(N)nc(Nc3ccccc3F)n2)oc2ccccc12	3.7	14	0.9	7.5	–	–	7.3	18	–
